ST2 inh – inhibitors of human ST2 (IL1RL1) binding to IL-33; Q01638; AlphaLISA ST2-Fc/biotin-IL-33 interaction, 1 h; inhibition, % for hits at 17 µM; actives 2.3% (n = 78,000); in the data active means inhibition above about 30%
* = called active by the depositor. Many of the other results were omitted from the sample, so hits are more common in it than they were.

For Cc1cc(C(=O)Nc2ccccc2Sc2c(C)n[nH]c2C)n[nH]1 the results were ST2 inh inactive.
`Cn1cnc2c1c(=O)[nH]c(=O)n2C` gave ST2 inh inactive.
For COc1cc(CN2CCN(c3ccccc3C)CC2)cc([N+](=O)[O-])c1O the results were ST2 inh 89%*.
`COc1ccc2oc(C)c(C(=O)CSc3ccccc3)c2c1` gave ST2 inh inactive.
For CCOc1cc(/C=C2\C(=O)Nc3ccc(Br)cc32)cc(Cl)c1O the results were ST2 inh 33%*.
Screening Cc1onc(-c2ccccc2)c1C(=O)Nc1sc2c(c1C(N)=O)CCCCCC2 returned ST2 inh inactive.
CCN(CC)CCN(C)Cc1cc(I)c(O)c(OC)c1 was read as ST2 inh 94%*.
Screening O=C1/C(=C/c2ccccc2)CC/C1=C\c1ccccc1 returned ST2 inh 33%*.
Screening COc1ccccc1/C=C1\C(=O)N(c2ccc(Cl)c(Cl)c2)N=C1C returned ST2 inh inactive.
COc1ccc(-c2cc(C(F)(F)F)nc(NCc3ccccc3)n2)cc1OC was read as ST2 inh inactive.
For COc1ccc(N(CC(=O)NCc2ccco2)S(C)(=O)=O)cc1OC the results were ST2 inh inactive.
COc1ccc(C2C(C(C)=O)=C(O)C(=O)N2c2cccc(C(=O)O)c2)cc1OC (stereo not drawn) was read as ST2 inh inactive.
Screening CCN(CC)c1ccc2cc(-c3nc4ccccc4s3)c(=O)oc2c1 returned ST2 inh inactive.
COc1ccc(N=Cc2c(O)n(-c3ccccc3C)c(=O)c3ccccc23)c(OC)c1 was read as ST2 inh 43%*.
`O=C(Nc1ccc(Oc2ccccc2)cc1)C1CC1` gave ST2 inh inactive.
COc1cccc2cc(-c3nc(-c4ccc(Br)cc4)cs3)c(=O)oc12 was read as ST2 inh inactive.
Screening Cc1cccc(C)c1NC(=O)CN1CCN(CC(=O)Nc2c(C)cccc2C)CC1 returned ST2 inh inactive.
`Cc1c(NS(=O)(=O)c2ccc3c(c2)C(=O)c2ccccc2-3)c(=O)n(-c2ccccc2)n1C` gave ST2 inh inactive.
Screening CCC1(c2ccccc2)C(=O)c2ccccc2C1=O returned ST2 inh inactive.
Cc1cc(C)n(CC(C)NCc2nc(-c3cccnc3)no2)n1 (stereo not drawn) was read as ST2 inh inactive.
`O=C(Nc1ccccc1)c1cc2cc(Cl)cc(Cl)c2oc1=O` gave ST2 inh inactive.
CCN1CCc2c(sc(NC(=O)COc3ccccc3)c2C(=O)OC)C1 was read as ST2 inh inactive.
COc1ccc(CSCCN=C(N)N)cc1Cl was read as ST2 inh inactive.
Screening COc1ccc(/C=C2\N=C(c3ccc(-c4ccccc4)cc3)OC2=O)cc1 returned ST2 inh inactive.
`Cc1ccc(-c2nc3ncccc3o2)cc1NC(=O)COc1ccc(Br)cc1` gave ST2 inh inactive.
`Cn1c(OCc2cccnc2)nc2c1c(=O)n(Cc1ccc(Cl)cc1)c(=O)n2C` gave ST2 inh inactive.
CCOc1ccc(N(C(C)C(=O)NCc2ccco2)S(C)(=O)=O)cc1 (stereo not drawn) was read as ST2 inh inactive.
Screening Cc1ccc(C(=O)Nc2c(-c3cccs3)nc3ccccn23)cc1 returned ST2 inh inactive.
`CN(C)c1ccc(/C=C/c2nc3ccc(I)cc3c(=O)n2C)cc1` gave ST2 inh 42%*.
CC(=O)c1ccc(NC(=O)O[C@@H]2CO[C@H]3[C@@H]2OC[C@@H]3NC(=O)NC2CCCCC2)cc1 was read as ST2 inh inactive.
CCc1ccccc1NC(=O)c1ccc([N+](=O)[O-])cc1 was read as ST2 inh inactive.
Cc1c(N=Cc2cc([N+](=O)[O-])ccc2O)c(=O)n(-c2ccccc2)n1C was read as ST2 inh inactive.
`COc1ccc(C2C(C#N)=C(N)OC3=C2C(=O)CC(C)(C)C3)cc1COc1ccc(F)cc1` (stereo not drawn) gave ST2 inh inactive.
For Cc1ccc(NC(=O)C2(S(=O)(=O)c3ccc(Cl)cc3)CC2)c(Cl)c1 the results were ST2 inh inactive.
Cc1ccoc1-c1n[nH]c(Cc2ccccc2)n1 was read as ST2 inh inactive.
`O=C(CSc1nc2c(c(=O)n1-c1ccc(Cl)cc1)SCC2)Nc1cccc(Cl)c1` gave ST2 inh inactive.
For Cc1ccc2oc(-c3nccn3CCCN3CCCC3=O)c(C)c2c1 the results were ST2 inh inactive.
For CC(C)C(NS(=O)(=O)c1cccs1)C(=O)N1CCN(c2ccccc2Cl)CC1 (stereo not drawn) the results were ST2 inh inactive.
`O=C(ON1C(=O)c2ccccc2C1=O)c1ccc([N+](=O)[O-])cc1` gave ST2 inh inactive.
For Cc1ccc(S(=O)(=O)Nc2ccc(I)cc2)cc1C(N)=O the results were ST2 inh inactive.
O=C1c2ccccc2C(=O)[C@H]2C3c4ccccc4C(c4ccccc43)[C@@H]12 was read as ST2 inh 32%*.
Cc1[nH]nc(-c2ccccc2)c1Br was read as ST2 inh inactive.

Source: PubChem BioAssay (Paczesny and Yang Labs, IUPUI and University of Michigan)
